In article PMC8668186, “Molecular architecture of the human tRNA ligase complex” (eLife, 2021) one finds cross-linked residues data, which are given here for one substance.

One assay has as its target DDX1 (UniProt Q92499). The assay can be described thus: cross-linking mass spectrometry. The conditions noted are these: DSS, purified complex.
A further assay has as its target RTCB (UniProt Q9Y3I0). The assay can be described thus: cross-linking mass spectrometry. The conditions noted are these: DSS, purified complex.

FAM98B, sequence (Q52LJ0 whole entry): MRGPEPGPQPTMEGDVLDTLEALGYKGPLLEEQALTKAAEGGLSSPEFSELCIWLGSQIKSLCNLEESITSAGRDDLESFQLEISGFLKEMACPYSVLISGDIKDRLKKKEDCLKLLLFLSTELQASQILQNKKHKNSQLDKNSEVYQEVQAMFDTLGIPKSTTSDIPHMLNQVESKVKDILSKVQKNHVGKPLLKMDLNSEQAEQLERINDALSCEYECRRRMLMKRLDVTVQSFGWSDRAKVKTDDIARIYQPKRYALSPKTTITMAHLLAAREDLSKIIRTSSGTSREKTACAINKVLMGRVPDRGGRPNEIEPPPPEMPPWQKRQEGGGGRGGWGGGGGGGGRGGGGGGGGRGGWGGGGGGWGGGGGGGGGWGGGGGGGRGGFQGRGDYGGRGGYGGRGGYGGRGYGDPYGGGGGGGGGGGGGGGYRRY
DDX1, sequence (Q92499 whole entry): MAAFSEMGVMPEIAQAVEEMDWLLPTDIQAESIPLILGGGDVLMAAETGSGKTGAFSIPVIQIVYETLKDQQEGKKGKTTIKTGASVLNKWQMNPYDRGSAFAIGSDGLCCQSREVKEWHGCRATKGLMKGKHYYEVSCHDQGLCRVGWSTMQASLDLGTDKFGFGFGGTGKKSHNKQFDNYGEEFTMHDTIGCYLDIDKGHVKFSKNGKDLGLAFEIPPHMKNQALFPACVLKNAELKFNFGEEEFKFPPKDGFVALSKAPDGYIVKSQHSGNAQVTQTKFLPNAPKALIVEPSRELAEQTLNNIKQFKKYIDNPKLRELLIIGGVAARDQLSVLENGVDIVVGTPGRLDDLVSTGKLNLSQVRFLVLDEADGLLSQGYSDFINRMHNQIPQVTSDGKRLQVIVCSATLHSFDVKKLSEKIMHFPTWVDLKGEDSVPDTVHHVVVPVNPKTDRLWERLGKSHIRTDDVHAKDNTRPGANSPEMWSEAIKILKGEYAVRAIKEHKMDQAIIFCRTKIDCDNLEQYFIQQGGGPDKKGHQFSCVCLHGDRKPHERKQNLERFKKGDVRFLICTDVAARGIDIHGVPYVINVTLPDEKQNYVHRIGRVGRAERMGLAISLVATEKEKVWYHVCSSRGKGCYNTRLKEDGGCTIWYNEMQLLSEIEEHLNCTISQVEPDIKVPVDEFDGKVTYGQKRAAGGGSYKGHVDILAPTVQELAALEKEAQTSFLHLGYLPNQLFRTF
RTCB, sequence (Q9Y3I0 whole entry): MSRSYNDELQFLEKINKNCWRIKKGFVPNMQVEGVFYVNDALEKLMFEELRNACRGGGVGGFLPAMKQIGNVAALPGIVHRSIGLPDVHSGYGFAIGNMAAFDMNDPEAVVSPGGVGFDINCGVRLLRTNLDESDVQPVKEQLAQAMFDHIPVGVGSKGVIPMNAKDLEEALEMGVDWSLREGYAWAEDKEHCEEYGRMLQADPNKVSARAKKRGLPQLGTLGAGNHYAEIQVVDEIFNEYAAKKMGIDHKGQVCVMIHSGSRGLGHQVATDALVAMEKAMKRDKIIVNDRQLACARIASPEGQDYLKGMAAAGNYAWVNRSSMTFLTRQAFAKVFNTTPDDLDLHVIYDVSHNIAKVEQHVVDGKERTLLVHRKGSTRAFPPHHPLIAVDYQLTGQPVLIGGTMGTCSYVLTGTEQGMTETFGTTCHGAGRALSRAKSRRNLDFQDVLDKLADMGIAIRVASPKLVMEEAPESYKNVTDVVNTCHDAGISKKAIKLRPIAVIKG

On to FAM98B, Q52LJ0, for which the values for the cross-linked residues entry with DDX1 and with RTCB were “K245 - K693” and “K280 - K245”, respectively.
